Assay results reported in ChEMBL document CHEMBL3988442, “University of Dundee, Small-Polar-MMV Screening Library” (2021).

These compounds were tested against T1, Tyrosyl-tRNA synthetase, putative (Trypanosoma cruzi (strain CL Brener)) (UniProt Q4DSP6) (assay: Trypanosoma cruzi tyrosyl tRNA synthetase (TcYRS) _High Tyrosine SOP). Settings: 30 µM.
T1 sequence (whole entry): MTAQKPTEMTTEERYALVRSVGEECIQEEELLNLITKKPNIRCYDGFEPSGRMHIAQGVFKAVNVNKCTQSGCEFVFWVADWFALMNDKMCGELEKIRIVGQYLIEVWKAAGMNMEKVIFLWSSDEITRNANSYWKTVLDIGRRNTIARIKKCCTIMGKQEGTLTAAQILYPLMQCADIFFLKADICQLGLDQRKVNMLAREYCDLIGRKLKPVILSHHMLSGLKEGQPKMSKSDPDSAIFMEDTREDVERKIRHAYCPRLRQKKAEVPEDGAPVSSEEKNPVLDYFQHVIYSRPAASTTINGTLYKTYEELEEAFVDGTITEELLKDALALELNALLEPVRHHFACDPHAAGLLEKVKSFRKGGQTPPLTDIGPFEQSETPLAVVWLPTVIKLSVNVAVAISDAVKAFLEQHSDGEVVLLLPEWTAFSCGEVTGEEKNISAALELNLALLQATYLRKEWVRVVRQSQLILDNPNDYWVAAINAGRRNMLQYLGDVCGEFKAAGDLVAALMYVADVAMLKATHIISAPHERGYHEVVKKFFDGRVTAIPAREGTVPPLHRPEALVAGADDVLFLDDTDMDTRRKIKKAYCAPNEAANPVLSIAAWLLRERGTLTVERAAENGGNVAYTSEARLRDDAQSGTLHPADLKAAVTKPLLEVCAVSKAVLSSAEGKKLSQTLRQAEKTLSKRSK
Type: functional
Design: scale not given: in the data most compounds retested in dose-response had high values
Work on Cc1cccc2cc(CNCCCN3CCOCC3)c(=O)[nH]c12 yielded a Percent Effect of 3.23%. For CC(C)N(C)C(=O)C1=NOC2(CCN(C(=O)c3ccncc3)C2)C1 (stereo not given), the Percent Effect was 1.04%. Compound Cc1cnn(CC(C)NCc2ccc(-n3cccn3)cc2)c1 (stereo not given) has a Percent Effect of 0%. Cc1nc(C)n(C2CCCN(C(=O)Cc3cccnc3)C2)n1 (stereo not given) was tested, and the Percent Effect was 5.94%. Work on CN(C)C(=O)CN1CCCCC1c1nc(N)ncc1-c1cccc(F)c1 (stereo not given) yielded a Percent Effect of 4.25%. O=C(C1CC1)N1CCN(Cc2coc(-c3ccc(Cl)cc3)n2)CC1 gave a Percent Effect of 3.88%. Compound CN(CCNC(=O)N1CCN(Cc2ccon2)CC1)C1CCCC1 has a Percent Effect of 4.92%. Work on c1csc(N2CCCN(Cc3nc(C4CC4)no3)CC2)n1 yielded a Percent Effect of 5.83%. N#Cc1ccc(C(=O)N2CC[C@H]3[C@@H]2CCC(=O)N3c2cccnc2)cc1 gave a Percent Effect of 1.08%. Cc1nn(C)c(C)c1C1CCCN1C(=O)c1ccc(Cl)o1 (stereo not given) gave a Percent Effect of 4.95%. Cc1nccn1-c1cc(CNC(=O)c2ccccn2)ccn1 gave a Percent Effect of 2.15%. Compound O=C1COc2c(cccc2C(=O)N2CCCCC2Cn2cccn2)N1 (stereo not given) has a Percent Effect of 6.67%. Work on Cc1cc(C)n(CC2CCCN2CC(=O)N(C)C)n1 (stereo not given) yielded a Percent Effect of -0.493%. For CC(C)(C)C(=O)NCCc1ccn(-c2ccccc2)n1, the Percent Effect was 4.17%. With CC(C)C(NC(=O)NCCNc1ccccn1)c1cccs1 (stereo not given) the Percent Effect was 9.71%. Cc1ccc(CN2CCCC3(COCCN(Cc4c[nH]nn4)C3)C2)o1 (stereo not given) was tested, and the Percent Effect was 7.29%. CCNC(c1ccc(OC)cc1)c1cccnc1 (stereo not given) gave a Percent Effect of 1.04%. CCN(CC1CCCO1)C(=O)Nc1cc(OC)c(OC)cc1C (stereo not given) was tested, and the Percent Effect was 8.37%. Cc1cc(C2CCCN2C(=O)c2cc3c(s2)CCC3)on1 (stereo not given) showed a Percent Effect of 0.49%. COc1ccccc1[C@@H]1CN(C(=O)c2csc(C)n2)C[C@H]1C(=O)O gave a Percent Effect of 12.6%. CCc1ccc(CN2CCC3(CC2)CC(N2CCN(C)CC2)CO3)cc1 (stereo not given) was tested, and the Percent Effect was 4.32%. Cc1ccc(C(=O)NC(C)CN2CCCC2=O)c(=O)[nH]1 (stereo not given) was tested, and the Percent Effect was 1.07%. CCc1nnc2n1CCN(C(=O)c1cc3ccc(F)cc3nc1C)C2 showed a Percent Effect of 11.7%. For CC(C)n1ccnc1C1CCN(Cc2ccc(Cl)c(F)c2)CC1, the Percent Effect was 6.45%. CC(C)c1ncc2c(n1)CN(Cc1ccc(C(N)=O)cc1)CC2 was tested, and the Percent Effect was 12.2%. Work on COc1cccc2c1ccn2CCC(=O)NCCCC(=O)O yielded a Percent Effect of 5.29%. In the case of CN(C(=O)c1ccccn1)c1nc2c(s1)CCc1c-2cnn1C, the Percent Effect is reported as -4.3%. Cc1ccc2c(c1)OCCCC2NCc1nnc2n1CCCCC2 (stereo not given) showed a Percent Effect of -15.1%. Compound CC(C)c1noc(CN2CCN(C(=O)c3ccccc3F)CC2)n1 has a Percent Effect of 7.92%. O=C(c1ccc[nH]1)N1CCC(c2nccn2Cc2ccncc2)CC1 showed a Percent Effect of 5.38%. Compound O=S(=O)(Nc1cnn(C2CCOCC2)c1)c1ccc(F)c(F)c1 has a Percent Effect of -1.06%. CN(C)C(CNC(=O)c1cccc(-n2cnnn2)c1)c1ccccc1Cl (stereo not given) was tested, and the Percent Effect was 3.23%. CC(O)CN1CCN(C(=O)c2ccc(Br)o2)CC1 (stereo not given) was tested, and the Percent Effect was 4.41%. Work on CC(NC1(CNC(=O)CC(C)(C)C)CCOCC1)c1ccccc1 (stereo not given) yielded a Percent Effect of 3.23%. CC(=O)N1CC(=O)N(c2ccccc2)CC12CCN(Cc1nccs1)C2 (stereo not given) gave a Percent Effect of 7.29%. Work on CN(C)CC1CN(Cc2csc(C3CCCC3)n2)CCO1 (stereo not given) yielded a Percent Effect of 8.37%. For Cc1cccc2nc(C(=O)N3CCC(Nc4cccnn4)CC3)cn12, the Percent Effect was 0%. For O=C(CCNc1ncccn1)N1CCCC(n2ccnc2)C1 (stereo not given), the Percent Effect was 8.33%. In the case of CC(=O)N1CC(=O)N(c2cnn(C)c2)CC12CCN(CC1CC1)C2 (stereo not given), the Percent Effect is reported as 4.95%. In the case of COCCNC(=O)c1cc2c(s1)CCN2C(=O)c1ccccc1, the Percent Effect is reported as 6.25%.
